This passage reports Potency and outcome results from PubChem BioAssay (NCATS).

Inconclusive results are not listed. Calls of active or inactive are those of the source. Unless noted, calls follow the shape of the dose curve; as a rule, active = well fitted curve in the direction sought with a large enough effect; inconclusive = small, poorly fitted or top-dose-only effect, or another doubt; inactive = no such curve, though single readings can be large; an effect the other way counts as inactive or inconclusive.

Assay [1] concerns the target Protein phosphatase 1D (Homo sapiens) (UniProt O15297). Put plainly: RapidFire Mass Spectrometry qHTS Assay for Modulators of WT P53-Induced Phosphatase 1 (WIP1) (AID 1347424). Also: series mostly up to about 63 µM. The essentials: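 RapidFire MS readout of dephosphorylated VEPPL-S-QETFS product, with 1 uM isotope-labelled peptide standard. Reaction: 10 nM WIP1, 2 uM phosphopeptide substrate, 5 min, room temperature, after 1 h compound preincubation; stopped with 0.5% formic acid.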
On the technique in general: In qHTS, concentration-response curves come from the screen itself.

Assay [2] has the same target. Put plainly: Rhodamine-PBP qHTS Assay for Modulators of WT P53-Induced Phosphatase 1 (WIP1) (AID 1347425). The method, boiled down:
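WIP1 (5 nM final) was preincubated with compound for 1 hour at room temperature. It then dephosphorylated 10 uM VEPPL-pS-QETFS peptide in Tris-HCl pH 7.5 with 30 mM MgCl2. Released Pi was detected by 10 uM Rh-PBP fluorescence (ex 525/em 598 nm) read at 1-min intervals for 11 min, as delta f1 - f0.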

Assay [3] can be described thus: Primary qHTS for inhibitors of La Crosse Virus (LACV) - induced cell death in SH-SY5Y cells (AID 1508616).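 Also: top concentration of the series differs between compounds; higher means more rescue of cells from virus-induced death.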 The essentials: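 SH-SY5Y, 6000 cells/well; cpd via pin tool in DMSO; LACV 0.01 MOI; 6 d 37C 5% CO2; ATPLite, 5 min RT; luminescence normalized to ±virus DMSO controls.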
The target of assay [4] is Calcium and integrin-binding protein 1 (Homo sapiens) (UniProt Q99828). Put plainly: Primary qHTS for Identification of Calcium Integrin Binding Protein 1 (CIB1) Competitor (AID 1508620).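 Also: GST tagged CIB1 binding a fluorescein labelled alphaIIb integrin peptide tracer; top concentration of the series differs between compounds.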 The essentials:
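Fluorescence polarization competition: GST-tagged CIB1 (1 uM final) preincubated with compound 15 min at room temperature, then FITC-labelled alphaIIb peptide (100 nM final) added. After 15 min at room temperature, polarization read at Ex 480/Em 540.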

A short description of assay [5]: Primary qHTS for small molecule stabilizers of the endoplasmic reticulum resident proteome: Secreted ER Calcium Modulated Protein (SERCaMP) assay (AID 1508630). The essentials: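 The SH-SY5Y reporter protocol was run at 3 concentrations up to 38.3 uM (primary) or 11 concentrations (follow-up): 16 h compound, 100 nM thapsigargin for 4 h, then extracellular luciferase luminescence.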

Assay [6] is described as follows: A High-Content qHTS Against Drug Library for the Identification of Small Molecules that Inhibit DYT1 Early Onset Primary Dystonia-Associated Cell Pathology (AID 1645839; calls by dose curve; also: series mostly up to about 46 µM). The essentials: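 Cells were seeded and left for 24 h, then dosed with compound alongside tetracycline induction of mutant EGFP-TorsinA. They were incubated for 48 h, fixed in 4% paraformaldehyde, permeabilized and imaged for mislocalization (%pathology) and cell count.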

For assay [7], the target named is Cytochrome P450 2D6 (Homo sapiens) (UniProt P10635). The assay is described as follows: Cytochrome P450 family 2 subfamily D member 6 (CYP2D6) small molecule antagonists: luciferase biochemical (cell-free) qHTS assay (AID 1645840; active = well fitted curve in the direction sought with a large enough effect in the repeat runs; an effect the other way counts as inactive or inconclusive; also: nearly all actives have a fitted effect of over 55% in size; also: potency is read from the fitted curve at half-maximal effect). The essentials:
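P450-Glo CYP2D6 system: proluciferin substrate converted by enzyme to luciferin, read by luminescence proportional to activity. Enzyme-substrate mix with compound 10 min at room temperature, then NADPH regeneration 1 h before detection reagent.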

Assay [8] is described as follows: Primary qHTS for inhibitors of SARS-S pseudo-typed particle cell entry (AID 1479145; calls by dose curve; also: nearly all actives have a fitted effect of over 45% in size).
Assay [9] can be described thus: Primary qHTS for Huh7 cytotoxicity: counterscreen for inhibitors of MERS-S pseudotyped particle cell entry (AID 1479147; calls by dose curve).
The nature of assay [10]: Primary qHTS for inhibitors of MERS-S pseudo-typed particle cell entry (AID 1479149; calls by dose curve; also: nearly all actives have a fitted effect of over 60% in size).
The nature of assay [11]: Primary qHTS for Vero E6 cytotoxicity: counterscreen for inhibitors of SARS-S pseudo-typed particle cell entry (AID 1479150; calls by dose curve).

Sequence of Calcium and integrin-binding protein 1 (Homo sapiens) (Q99828 whole entry, looked up): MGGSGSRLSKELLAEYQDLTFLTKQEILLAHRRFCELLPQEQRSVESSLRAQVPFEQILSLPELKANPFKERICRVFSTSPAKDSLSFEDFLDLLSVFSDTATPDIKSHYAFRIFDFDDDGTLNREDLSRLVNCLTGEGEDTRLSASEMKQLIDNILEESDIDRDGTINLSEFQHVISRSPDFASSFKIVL
Sequence of Protein phosphatase 1D (Homo sapiens) (O15297 whole entry, looked up): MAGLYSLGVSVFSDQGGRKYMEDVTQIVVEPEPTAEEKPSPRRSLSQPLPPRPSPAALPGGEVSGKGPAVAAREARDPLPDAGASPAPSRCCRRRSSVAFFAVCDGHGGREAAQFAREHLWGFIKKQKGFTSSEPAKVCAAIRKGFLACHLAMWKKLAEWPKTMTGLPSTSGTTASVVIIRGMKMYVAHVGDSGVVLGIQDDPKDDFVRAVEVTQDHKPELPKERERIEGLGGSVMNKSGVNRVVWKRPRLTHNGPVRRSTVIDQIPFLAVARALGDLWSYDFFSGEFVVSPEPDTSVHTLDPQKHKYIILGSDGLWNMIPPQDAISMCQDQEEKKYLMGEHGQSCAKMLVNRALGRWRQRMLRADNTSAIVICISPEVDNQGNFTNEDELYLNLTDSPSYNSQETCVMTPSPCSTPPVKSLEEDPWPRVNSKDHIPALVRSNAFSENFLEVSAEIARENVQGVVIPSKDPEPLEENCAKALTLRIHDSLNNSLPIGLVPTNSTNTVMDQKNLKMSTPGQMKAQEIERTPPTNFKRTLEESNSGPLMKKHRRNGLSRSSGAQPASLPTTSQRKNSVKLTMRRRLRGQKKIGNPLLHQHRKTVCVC
Sequence of Cytochrome P450 2D6 (Homo sapiens) (P10635 whole entry, looked up): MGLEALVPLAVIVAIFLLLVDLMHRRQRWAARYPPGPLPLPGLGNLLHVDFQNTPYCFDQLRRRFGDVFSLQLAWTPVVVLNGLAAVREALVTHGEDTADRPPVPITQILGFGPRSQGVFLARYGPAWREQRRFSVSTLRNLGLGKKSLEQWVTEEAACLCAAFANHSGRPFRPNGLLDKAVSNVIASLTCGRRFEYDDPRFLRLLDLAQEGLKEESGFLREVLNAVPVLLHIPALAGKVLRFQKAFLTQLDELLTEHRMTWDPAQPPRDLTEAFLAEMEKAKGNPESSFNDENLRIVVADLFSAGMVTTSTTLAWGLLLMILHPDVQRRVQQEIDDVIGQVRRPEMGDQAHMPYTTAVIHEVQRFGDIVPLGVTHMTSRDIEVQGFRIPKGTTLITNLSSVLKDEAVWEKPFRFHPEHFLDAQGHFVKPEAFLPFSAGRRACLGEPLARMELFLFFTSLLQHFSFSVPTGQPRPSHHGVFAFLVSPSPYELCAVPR

On to `CCOP(=S)(OCC)O/N=C(\C#N)c1ccccc1`, for which the Potency result in [1] and in [4] was “inactive” in each case. Besides, the result in [2], in assay [3], in assay [5] and in assay [6] was inactive. The Potency in assay [7] is 13.8 µM (active).
Regarding `Cc1ncc2n1-c1ccc(Cl)cc1C(c1ccccc1F)=NC2`, the Potency entry in assay [1] and in assay [4] was “inactive” each time. The outcome in [2], in [3], in assay [5] and in [6] was inactive.
Consider `CCc1ccc(C2CCNCC2)cc1`, for which the Potency result in assay [1] and in assay [4] was “inactive” in each case. In addition, the compound was called inactive in [2], in assay [3] and in assay [6].
Regarding `CN1CCC(N(Cc2ccccc2)c2ccccc2)CC1`, the Potency result in assay [1] and in [4] was “inactive” throughout. Besides, the call in assay [2], in [3] and in assay [6] was inactive.
On to `Oc1ccc([C@H]2CNCc3c2ccc(O)c3O)cc1O`, for which the outcome in assay [2], in [3] and in assay [5] was inactive. Moreover, the Potency result in assay [8], in assay [9], in assay [10] and in [11] was “inactive” throughout.
With `CCC1(c2ccccc2)CCC(=O)NC1=O` (stereo unspecified), the Potency result in [1], in assay [4] and in assay [7] was “inactive” in each case. In addition, the compound was classed as inactive in assay [2] and in assay [3].
`CCN(CC)C(C)C(=O)c1ccccc1` (stereo unspecified): the Potency result in [1] was “inactive”. For the same compound, the result in [2], in [3] and in assay [6] was inactive.
Consider `COP(=S)(OC)Oc1ccc(Sc2ccc(OP(=S)(OC)OC)cc2)cc1`, for which the Potency entry in assay [1], in [4] and in assay [7] was “inactive” in each case. For the same compound, the result in [2], in assay [3] and in [6] was inactive.
On to `CCOC(C(=O)OCCN(C)C)(c1ccccc1)c1ccccc1`, for which the Potency result in [1] and in assay [4] was “inactive” each time. Also, the call in assay [2], in assay [3] and in assay [6] was inactive. Further, in assay [7], the Potency was 1.38 µM (active).
